Rows were chosen to be rich in hits. Some 1.9% of all compounds tested hit in one or more screens of this group.
HttQ103 aggreg = qHTS Multiplex Assay to Identify Dual Action Probes in a Cell Model of Huntington: Aggregate Formation (GFP) | actives 1.1% (n = 220,000) | Potency, µM (top dose mostly 46.1 µM), actives largely listed as inhibitors | PC12 HttQ103-GFP aggregates, Acumen cytometry, 40 h | AID 1688, 2009; note: nearly all actives have a fitted effect of over 60% in size
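Using laser scanning cytometry, GFP-positive aggregates were counted after lysis of PC12 cells induced with 100 nM tebufenozide to express HTT exon 1 Q103–GFP. Compounds were tested in titration.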
NPSR antag = qHTS Assay for Antagonists of the Neuropeptide S Receptor: cAMP Signal Transduction | Potency, µM (doses to about 38.3 µM), actives largely listed as inhibitors | AID 1461, 2008 | Q6W5P4 | actives 1% (n = 220,000) | CHO-NPSR cells, cAMP TR-FRET, antagonist mode; note: nearly all actives have a fitted effect of over 50% in size
Target sequence (Q6W5P4 whole entry, looked up): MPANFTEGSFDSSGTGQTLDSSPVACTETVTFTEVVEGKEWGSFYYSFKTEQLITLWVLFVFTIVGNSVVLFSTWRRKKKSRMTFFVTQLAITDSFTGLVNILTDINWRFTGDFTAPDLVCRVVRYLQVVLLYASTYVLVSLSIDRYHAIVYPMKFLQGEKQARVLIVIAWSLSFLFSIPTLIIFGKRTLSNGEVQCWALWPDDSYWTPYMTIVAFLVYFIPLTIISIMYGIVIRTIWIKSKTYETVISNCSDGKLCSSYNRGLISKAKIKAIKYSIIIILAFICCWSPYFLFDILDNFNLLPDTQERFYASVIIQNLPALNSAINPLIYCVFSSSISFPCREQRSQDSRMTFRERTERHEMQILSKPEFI
HTT cytoprotect = qHTS Multiplex Assay to Identify Dual Action Probes in a Cell Model of Huntington: Cytoprotection (ATP). AID 1471, 2008. actives 0.14% (n = 230,000). Potency, µM (doses to about 56.4 µM), actives largely listed as activators. PC12 HTT-Q103 induced, cytoprotection, ATP luminescence, 40 h; note: nearly all actives have a fitted effect of over 45% in size
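PC12 cells stably carrying ecdysone-inducible Htt exon 1 (Q103)–GFP were induced with 100 nM tebufenozide (final) alongside library compounds in a dose series. Cytoprotection was scored as retained ATP by ATPlite luminescence.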
IMPase Li inh = qHTS Assay for Identifying the Cell-Membrane Permeable IMPase Inhibitors: Potentiation with Lithium; CHO-M1 cells, IP1 TR-FRET (IP-One), carbachol + lithium; Potency, µM (series often up to 59.4 µM), usual class: inhibitors; actives 0.35% (n = 210,000); AID 1457, 2008;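 note: IP1 builds up when IMPase is blocked and the TR-FRET signal falls; nearly all actives have a fitted effect of over 50% in size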
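Steps: plate 2000 CHO-M1 cells per well and culture 16–30 h; add compound and lithium; incubate 30 min, 37C; add d2-IP1 tracer and Eu cryptate anti-IP1 antibody in lysis buffer; read after 10 min at room temperature.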
ERK EGF inh = qHTS Assay for Inhibitors of the ERK Signaling Pathway using a Homogeneous Screening Assay; Stimulation with EGF; AID 1454, 2008; actives 0.41% (n = 130,000); Potency, µM (titrated, usually from 11.5 µM), most hits filed as inhibitors; HEK293-V1b, EGF-stimulated phospho-ERK AlphaScreen; note: nearly all actives have a fitted effect of over 55% in size
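HEK293 cells stably expressing V1b receptor, serum-reduced (1% FBS) overnight, pretreated 30 min with compound, then stimulated 5 min with 25 nM EGF; phospho-ERK detected by AlphaScreen SureFire. AC50 from Hill fits, normalized to DMSO and EGF.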
Hits are given with their value; n = inactive; u = inconclusive; x = no result given; [ ] = another dose, or the depositor's remark. Calls come from the whole dose curve; as a rule, active = well fitted curve in the direction sought with a large enough effect; inconclusive = small, poorly fitted or top-dose-only effect, or another doubt; inactive = no such curve, though single readings can be large; an effect the other way counts as inactive or inconclusive.

SMILES	HttQ103 aggreg	NPSR antag	HTT cytoprotect	IMPase Li inh	ERK EGF inh
Cc1c(C)c2c(c(C)c1O)CCC(C)(COc1ccc(Cc3sc(=O)[nH]c3O)cc1)O2 (centres undefined)	x	x	n	n	x
CN1CCN(S(=O)(=O)c2cccc(C(=O)N(c3ccccn3)C3CCCCC3)c2)CC1	n	n	n	n	x
CC(C)c1ccc(/C=C/C(=O)Nc2ccc(CN3CCOCC3)cc2)cc1	n[9.22 µM]	n	n[10 µM]	x	35µM
CCOC(=O)C1=C(c2ccccc2)c2cc(OC)ccc2OC1C(=O)OCC (centres undefined)	x	x	n	n	x
COc1ccc(CNc2ncnc3ccc(-c4ccc5c(c4)OCO5)cc23)c(OC)c1	x	x	n	n	x
CCCS(=O)(=O)c1nnnn1-c1cccc(OC)c1	3.55µM	10µM	n	n	x
Brc1ccc(-c2nc(N/N=C/c3cccnc3)c3ccccc3n2)cc1	10µM	10µM	n	n	x
CNC(=O)COC(=O)c1ccc(Cl)c(S(=O)(=O)N2CCCC2)c1	u	n	2.8µM	n	n
COc1ccc2cc3c(N)nn(C(=O)c4ccc(Cl)c([N+](=O)[O-])c4)c3nc2c1	2.8µM	n	n[10 µM]	n	n
Clc1cccc(C(c2ccc3nc[nH]c3c2)n2ccnc2)c1 (centres undefined)	n	x	n	x	x
COc1cc(OC)cc(C(=O)NNC(=O)c2ccccn2)c1	11µM	n	n[10 µM]	n	n
Cc1ccc(C)c(NC(=O)c2cc3c([nH]c4ccccc43)c(C)n2)c1	n	n	n	11µM	x
COc1ccc2c(=O)c(C)c(-c3ccccc3)oc2c1CN(C)C	n	x	n	x	x
CCOC(=O)c1c(-c2ccc(OC)cc2)csc1NC(=O)CNCc1ccco1	n	u	n	n	x
COc1ccc(-n2ncc(Cl)c(Cl)c2=O)cc1	4µM	n	x	n	n
Cc1cccc(-n2ncc3c(N4CCCC4)ncnc32)c1	n	n	n[0.074 µM]	n	n
COc1ccc(CNc2ncnc3cc(OC)c(OC)cc23)cc1OC	n[9.22 µM]	n	n[10 µM]	n	n
CCn1cc(C2=NOC(C(=O)Nc3cccc(C(C)=O)c3)C2)c(C)n1 (centres undefined)	0.79µM	n	n[10 µM]	n	x
CCn1c(=O)c2c(cnn2C)c2ccccc21	8.9µM	n	n	n	x
O=C(N/N=C/c1ccccc1OC(=O)c1ccc2c(c1)OCO2)c1ccccc1	5µM	n	n[10 µM]	n	n
CCCCCn1c(NC(=O)c2ccco2)c(S(=O)(=O)c2ccc(C)cc2)c2nc3ccccc3nc21	u	13µM	n	11µM	x
Fc1ccc(/C=N/N2CCOCC2)c(F)c1	n	n	0.71µM	u	n
O=C(Cl)c1c(Cl)cccc1Cl	x	x	n	n	x
O=C(Oc1ccccc1)C1O[C@@H]1c1ccccc1 (some centres undefined)	x	x	x	n	n
Cc1cccc2c1NC(=O)/C2=C\C(=O)c1cccs1	n	n	n	n	x
SMILES	HttQ103 aggreg	NPSR antag	HTT cytoprotect	IMPase Li inh	ERK EGF inh
Cc1cccc(-c2cc3nc(C)c(C)c(NCCCn4ccnc4)n3n2)c1	n[9.22 µM]	n	n[10 µM]	x	31.6µM
Cc1ccc(NC(=S)NCCc2c[nH]c3ccccc23)cc1	n	n	n	n	x
c1ccc(CNc2ncnc3ccc(-c4ccoc4)cc23)cc1	x	x	n	n	x
CC(C)CCC[C@@H](C)[C@H]1CC[C@H]2[C@@H]3CC[C@@H]4C[C@H](O)CC[C@]4(C)[C@H]3CC[C@]12C	n	x	n	x	x
COc1ccc(C(=O)Oc2c(CN3CCOCC3)cc(Cl)c3cccnc23)cc1OC	x	x	n	x	x
COC(=O)/C(=C\c1cc(OC)c(OC)c(OC)c1)c1nc2ccccc2[nH]1	u	n	n	n	n

Screening results: PubChem, National Center for Advancing Translational Sciences (NCATS)
